# Data: the supplement of paper PMC4166925
# ± gives the standard deviation of the averaged measurements. The full ranking holds about 33,000 sequences; the median of “E-score (dimensionless, -0.5 to 0.5)” is about -0.049, and the highest 2% start at about 0.37. The sample as a whole holds a higher share of the highest values than the screen did.
# System: T1, PmTbr T-box DNA-binding domain (GST fusion)
# T1 sequence: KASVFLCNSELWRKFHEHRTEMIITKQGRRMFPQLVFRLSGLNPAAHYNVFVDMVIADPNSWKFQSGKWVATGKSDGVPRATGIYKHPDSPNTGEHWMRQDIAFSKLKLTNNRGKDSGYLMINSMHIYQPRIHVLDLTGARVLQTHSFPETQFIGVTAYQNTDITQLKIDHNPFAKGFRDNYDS
# Assay: PBM E-score of 8-mer (E-score (dimensionless, -0.5 to 0.5)); Tbr is Tbrain of the sea star Patiria miniata (Pm) or the sea urchin Strongylocentrotus purpuratus (Sp); higher = stronger binding preference
# Conditions: the construct has about 5 more residues each side
# Experimental: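 Universal protein-binding microarray (Agilent AMADID 016060, 60-bp probes with a 35-bp variable region) incubated with 200 nM GST-fused Patiria miniata Tbr T-box DNA-binding domain (residues 272-466) in PBS pH 7.5. Scored for every ungapped 8-mer (given with its reverse complement) by the Universal PBM Analysis Suite as E-score (modified Wilcoxon-Mann-Whitney enrichment, range -0.5 to 0.5; >0.45 counts as bound) and Z-score of median probe intensity. Two replicate arrays (datasets 1 and 2).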
# 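Note: 200 nM protein in PBS on universal arrays averaged over duplicate arrays.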
row,Sequence,PBM E-score of 8-mer
1,GGCTCACA,0.0846 ± 0.0034
2,ACACTTTG,0.404 ± 0.014
3,AATGGCTG,-0.207 ± 0.038
4,GGTGCTAA,0.4753 ± 0.00081
5,ATCACACA,0.418 ± 0.01
6,AGTGGCAA,0.304 ± 0.039
7,ACTTCACA,0.336 ± 0.011
8,CGTGTTAC,0.349 ± 0.015
9,CTCGATCA,0.0196 ± 0.0013
10,CACCACAC,0.367 ± 0.018
11,AGACTTTG,-0.00767 ± 0.055
12,CACTGTGG,-0.16 ± 0.098
13,AATTCATA,-0.105 ± 0.05
14,CAGGTGTA,0.3628 ± 0.0011
15,CACCTCTA,0.44129 ± 0.00038
16,GTGTCGCA,0.415 ± 0.0083
17,CTACCAGA,-0.1381 ± 0.0011
18,CTGAGAAC,-0.052 ± 0.016
19,CCCGGTCG,-0.111 ± 0.059
20,AATTGGAA,-0.0872 ± 0.056
21,CCACGTGC,0.149 ± 0.013
22,CGCACACC,0.325 ± 0.022
23,AATTCACG,0.365 ± 0.0071
24,AGCCACGG,-0.119 ± 0.013
25,GTCTACGA,-0.127 ± 0.013

row,Sequence,PBM E-score of 8-mer
1,AAGGTGAG,0.452 ± 0.0046
2,AGTCACAT,0.11 ± 0.058
3,GGCACCCA,0.217 ± 0.018
4,GGTTCACA,0.372 ± 0.0038
5,CAGTGCGA,0.386 ± 0.019
6,TGAAGCAA,-0.229 ± 0.055
7,CGGCTGTC,0.0205 ± 0.07
8,AATGGCGA,0.163 ± 0.021
9,CAGATGAC,-0.0423 ± 0.069
10,CGTGTGAG,0.363 ± 0.013
11,CACACCAC,0.406 ± 0.012
12,CGTAAACG,0.0455 ± 0.046
13,ACTTGTTG,0.332 ± 0.018
14,AGCACCAC,0.115 ± 0.054
15,AGTTGTGA,0.387 ± 0.017
16,AACACCGA,0.234 ± 0.034
17,GGTTCTTA,-0.0403 ± 0.11
18,AGAGTGTA,0.0538 ± 0.058
19,CAGTGTCG,0.289 ± 0.0095
20,AGTGACAA,0.4196 ± 0.0018
21,ATTCGCAG,0.297 ± 0.024
22,CAATGGAA,-0.144 ± 0.028
23,CCATCTCG,-0.0242 ± 0.099
24,TCCATCGA,-0.121 ± 0.022
25,AAGACATT,-0.203 ± 0.097

row,Sequence,PBM E-score of 8-mer
1,AGTGAGAT,0.287 ± 0.016
2,GCACTTAC,0.178 ± 0.015
3,AGGTTATG,0.0583 ± 0.03
4,AGTCGACA,0.253 ± 0.013
5,ATCACCTG,0.379 ± 0.019
6,CACACTCG,0.408 ± 0.011
7,AATTCTAA,-0.128 ± 0.086
8,CCTTCTCC,-0.0679 ± 0.015
9,CAGCAATC,-0.21244 ± 7.8e-05
10,CGACACCA,0.414 ± 0.01
11,ACAGCGCG,0.258 ± 0.0087
12,CCCACTCC,-0.0608 ± 0.036
13,ATACCTAT,-0.0294 ± 0.018
14,ACTGTTAA,0.21 ± 0.045
15,TTAGTGAA,-0.048 ± 0.037
16,CTGTCTTC,0.0449 ± 0.021
17,GGGTGTAA,0.385 ± 0.013
18,CACGACAC,0.314 ± 0.0061
19,GCGTGACA,0.365 ± 0.0062
20,ACTCTTAG,-0.0903 ± 0.065
21,AGTTGTCG,0.309 ± 0.0099
22,CGCGTGAG,0.282 ± 0.004
23,GATCACAA,0.163 ± 0.045
24,GCAGAAAA,-0.0494 ± 0.066
25,CGATGTCA,0.0984 ± 0.03

row,Sequence,PBM E-score of 8-mer
1,GCTTGCCC,-0.245 ± 0.0072
2,ACGTGTTG,0.3744 ± 0.0004
3,ACCTCAAC,-0.0545 ± 0.07
4,GACTACCA,-0.0358 ± 0.082
5,CAAGTGTA,0.178 ± 0.035
6,CAGGCGTA,-0.0498 ± 0.043
7,TCGTGACA,0.358 ± 0.017
8,GCCACCAC,0.122 ± 0.08
9,CGTGTCCC,-0.0561 ± 0.065
10,AGATTCGG,-0.173 ± 0.036
11,ATGTGCTC,-0.297 ± 0.012
12,CAGTGCGG,-0.0389 ± 0.1
13,CACCTAAC,0.408 ± 0.028
14,GAGACACA,0.053 ± 0.046
15,GAACTGAA,-0.228 ± 0.021
16,AGTGTCAT,0.387 ± 0.0042
17,TAGGTGCA,0.22 ± 0.024
18,GTGACGAA,0.371 ± 0.014
19,GGTTGTCA,0.342 ± 0.0085
20,ATGAGCAG,-0.0322 ± 0.034
21,CCTAACAC,0.4369 ± 0.0041
22,AGTGAGAA,0.421 ± 0.025
23,ATCGAAAC,-0.0958 ± 0.024
24,CTCTAACC,-0.103 ± 0.089
25,ATACTGAA,-0.116 ± 0.013

row,Sequence,PBM E-score of 8-mer
1,AACACGAT,0.291 ± 0.018
2,TCTTGGCA,0.0497 ± 0.1
3,ACACTTGC,0.407 ± 0.013
4,CGGTGTCC,-0.00395 ± 0.072
5,GTAAGCTA,-0.266 ± 0.012
6,ATCAGGTG,0.404 ± 0.0092
7,TAGTTCGA,0.16 ± 0.056
8,AGTGTAAA,0.287 ± 0.081
9,ATGACACA,0.314 ± 0.0075
10,ATGCGTCA,0.161 ± 0.013
11,GGTGTTAC,0.4752 ± 0.00012
12,AGTGTGTA,0.172 ± 0.073
13,GACTCGAC,0.0517 ± 0.016
14,AAAGTGAG,0.219 ± 0.048
15,GCACCCCC,0.226 ± 0.047
16,GGCGAATA,0.0105 ± 0.026
17,GGAGCTCA,-0.0734 ± 0.021
18,CTTCACAC,0.4785 ± 0.0022
19,CTGTCGGA,0.101 ± 0.044
20,AACACGTC,0.399 ± 0.021
21,CGTCGCAC,0.332 ± 0.021
22,ACACATCC,0.3871 ± 0.0015
23,AAGTTTCT,0.101 ± 0.091
24,GGGCGCAA,0.0355 ± 0.036
25,GAGCACCA,-0.0664 ± 0.018

row,Sequence,PBM E-score of 8-mer
1,ATCAGGTC,-0.169 ± 0.12
2,CTTCGATA,-0.00351 ± 0.034
3,CCCGAATC,0.00343 ± 0.029
4,AATGTTAA,-0.0297 ± 0.11
5,GTCGCCAA,0.288 ± 0.038
6,AGCAACCT,-0.0154 ± 0.04
7,AGAGTTCG,-0.201 ± 0.018
8,ATCCCAAG,-0.275 ± 0.07
9,CGCCTGTC,0.303 ± 0.026
10,ATGCGAGA,0.144 ± 0.02
11,CAAGGTGA,0.406 ± 0.0091
12,TACTTAAA,-0.246 ± 0.057
13,CTACAGAA,0.0244 ± 0.029
14,CCATACTC,0.0602 ± 0.026
15,AAGGGTGG,0.1889 ± 0.001
16,AGCACCTA,0.435 ± 0.00088
17,TGCGACAA,0.296 ± 0.013
18,CACACTTA,0.4445 ± 0.0038
19,CTGAGAAA,0.00608 ± 0.019
20,GTGAAACA,0.188 ± 0.036
21,GACTTGGA,-0.167 ± 0.064
22,CCTAGTTC,-0.072 ± 0.0041
23,AAGAGGTA,-0.158 ± 0.021
24,AAAGGCAC,-0.0325 ± 0.013
25,GAACGCTA,0.0135 ± 0.049

row,Sequence,PBM E-score of 8-mer
1,ACTGTGAT,0.152 ± 0.046
2,GTAGGTTA,-0.189 ± 0.025
3,AACACCGC,0.287 ± 0.0081
4,AGGGAACG,0.0301 ± 0.15
5,AACCTGTA,-0.252 ± 0.046
6,CACACATC,0.381 ± 0.035
7,AACATTTG,0.0235 ± 0.04
8,AGTTCGCG,0.221 ± 0.038
9,ATAAGGTA,0.0248 ± 0.096
10,CACCTTAA,0.385 ± 0.011
11,GTGAGAAC,0.44 ± 0.0046
12,CACTTGTA,0.0949 ± 0.008
13,GGATGTTA,-0.00674 ± 0.011
14,ACGGTGTC,0.26 ± 0.076
15,CACGTGAC,0.315 ± 0.0075
16,ACTCACAG,0.314 ± 0.043
17,ACCCCCCT,-0.152 ± 0.11
18,TTGAGCAA,-0.0163 ± 0.022
19,TGCCATAA,0.0817 ± 0.098
20,CCTGTCAA,0.309 ± 0.024
21,AATCGCGT,0.169 ± 0.035
22,CAAAGGTA,-0.133 ± 0.035
23,CTCATTGC,-0.166 ± 0.087
24,GCACCTCA,0.35 ± 0.037
25,TCACCTAA,0.383 ± 0.0065

row,Sequence,PBM E-score of 8-mer
1,GTCACAAA,0.118 ± 0.066
2,ACACCACT,0.254 ± 0.012
3,ACACCTGA,0.4657 ± 0.0021
4,AATGTGGC,0.163 ± 0.0047
5,GGTGTCAC,0.481 ± 0.0062
6,ACTGTCAA,0.162 ± 0.028
7,GTTGTCGA,0.241 ± 0.021
8,CTGGGACA,-0.223 ± 0.073
9,ATGGGCCA,-0.105 ± 0.04
10,CATAGTAG,-0.286 ± 0.031
11,CCCCTTTC,-0.124 ± 0.061
12,CCGAAGTA,-0.302 ± 0.021
13,CAAGGTTC,0.0603 ± 0.055
14,GGACCTAA,-0.0476 ± 0.0062
15,CTGCTTGC,-0.132 ± 0.025
16,GCGTGTGA,0.373 ± 0.016
17,CCCCTCGG,-0.194 ± 0.016
18,ATAGGCCC,-0.141 ± 0.098
19,CGTAACAC,0.365 ± 0.011
20,AATGAGGG,-0.21 ± 0.035
21,AGTTGTGG,0.122 ± 0.039
22,CCTTGTTA,0.126 ± 0.011
23,AGCTTAGC,-0.0359 ± 0.0015
24,GCGCGACA,0.36 ± 0.023
25,TGATACAA,0.126 ± 0.037

row,Sequence,PBM E-score of 8-mer
1,AACGAGTC,-0.154 ± 0.018
2,AGTGCGAG,0.405 ± 0.021
3,GGTGTGAC,0.4864 ± 0.0033
4,GCGGTGTA,-0.136 ± 0.021
5,ATAGTAAG,-0.216 ± 0.029
6,AATGCGAT,0.024 ± 0.0098
7,CAAAGGTG,0.436 ± 0.018
8,CGCCGCAA,-0.0674 ± 0.0034
9,AAAGTGAC,0.392 ± 0.012
10,GGTGAAAA,0.2007 ± 0.0014
11,CCACCACC,0.107 ± 0.044
12,CTCACCGC,0.055 ± 0.076
13,CGGTTAGA,-0.182 ± 0.026
14,CCCACACA,0.17 ± 0.0076
15,ATCCTGCC,-0.0684 ± 0.0044
16,CCGCGAAC,0.271 ± 0.036
17,CGGTGGTA,-0.00583 ± 0.042
18,TCGTGTCA,0.305 ± 0.0037
19,CCTGAGAG,0.208 ± 0.03
